PubChem BioAssay (NCATS)
Records with an inconclusive call do not appear. Active and inactive are the calls of the source. Calls come from the whole dose curve; as a rule, active = well fitted activation curve with a large enough effect; inconclusive = small, poorly fitted or top-dose-only effect; inactive = flat fitted curve, though single readings scatter.

Test: Validation screen for small molecules that induce DNA re-replication in SW480 colon adenocarcinoma cells (AID 504364)
Details: DNA re-replication phenotype (high-content imaging); series mostly up to 46.1 µM
Source text: H Molecular Libraries Probe Production Network [MLPCN]
NIH Chemical Genomics Center [NCGC]
Assay Provider: Melvin DePamphilis, NICHD, NIH
Eukaryotic cells normally restrict genome duplication to once per cell division. When this process is aberrant, DNA re-replication occurs when cells reinitiate DNA replication before the first round of replication is complete. DNA re-replication induces the DNA damage response, arrests cell proliferation, and triggers apoptosis. The cell cycle components cyclin A, Cdt-1, Cdc6 and geminin are critical regulators of this process and their misregulation results in DNA re-replication in normal and cancer cells. To identify compounds that induce re-replication in normal cells, an image-based assay was used to measure DNA content of nuclei, as detected by the fluorescent DNA binding dye, Hoechst. Cell nuclei were imaged by a fluorescence scanning plate imager and compounds that induce DNA re-replication were identified by the increase of nuclei with elevated fluorescence intensity.#
For screening, 250 cells in 5 uL/well were dispensed into black clear 1536-well plates (Aurora) using a solenoid-based dispenser. Following transfer of 23 nL compound or DMSO vehicle by a pin tool, the plates were incubated 48 hr at 37 C and 5% CO2. After addition of 1 uL/well Hoescht stain, the plates were incubated 40 min at 37 C, 5% CO2 and total intensity of fluorescent objects (nuclei) were enumerated by an Acumen Explorer Ex3 (TTP LabTech) fluorescence scanning plate imager (405 nm excitation, 500-530 nm emission).
Keywords: NIH Roadmap, MLPCN, MLI, MLSMR, qHTS, NCGC, DNA replication, cancer

Structure (SMILES) | outcome
OC[C@H]1O[C@@H](n2cnc3c(N[C@H]4CC5CCC4C5)ncnc32)[C@H](O)[C@@H]1O (stereo not given in full) | inactive
C[C@H]1CC2[C@@H]3CCC4=CC(=O)C=C[C@]4(C)[C@@]3(Cl)[C@@H](O)C[C@]2(C)[C@@]1(O)C(=O)CO (stereo not given in full) | inactive
CCCCC#Cc1nc(N)c2ncn([C@@H]3O[C@H](C(=O)NCC)[C@@H](O)[C@H]3O)c2n1 | inactive
CN1C2CC(OC(=O)C(CO)c3ccccc3)CC1C1OC12 (stereo not given) | inactive
COC(=O)c1c(-c2cc(OC)c(OC)c(OC)c2)c2ccc(OCc3ccccn3)cc2c(=O)n1-c1ccc(N)cc1 | inactive
NC(=S)c1ccc[n+]([C@@H]2O[C@@H](COP(=O)([O-])OP(=O)(O)OC[C@H]3O[C@@H](n4cnc5c(N)ncnc54)[C@H](OP(=O)(O)O)[C@H]3O)C(O)C2O)c1 (stereo not given in full) | inactive
Nc1ncnc2c1nc(Sc1ccc(Cl)cc1)n2[C@H]1O[C@@H]2COP(=O)(O)O[C@H]2[C@@H]1O | inactive
Nc1nc(SCc2ccc([N+](=O)[O-])cc2)c2ncn([C@@H]3O[C@H](CO)[C@H](O)[C@H]3O)c2n1 | inactive
COc1ccc(CCNC[C@@H](O)c2ccc(O)cc2)cc1OC | inactive
CC(C)C1NC(=O)[C@H](CCCCN)NC(=O)[C@@H](Cc2c[nH]c3ccccc23)NC(=O)[C@H](Cc2ccc(O)cc2)NC(=O)[C@H](C)N(C)C(=O)[C@H](Cc2ccccc2)NC1=O (stereo not given in full) | inactive
OC[C@H]1O[C@@H](n2cnc3c(NC4CCCC4)ncnc32)[C@H](O)[C@H]1O | inactive
Cc1cn([C@H]2C[C@@H](N=[N+]=[N-])[C@@H](CO)O2)c(=O)[nH]c1=O | inactive
CNC(=O)[C@H]1O[C@@H](n2cnc3c(NCc4ccc(N)cc4)ncnc32)[C@H](O)[C@H]1O | inactive
OC[C@H]1O[C@@H](n2cnc3c(Nc4ccccc4)ncnc32)[C@H](O)[C@H]1O | inactive
CSc1nc(N)c2ncn([C@@H]3O[C@H](COP(=O)(O)OP(=O)(O)O)[C@H](O)[C@H]3O)c2n1 | inactive
CNc1ncnc2c1ncn2[C@@H]1O[C@H](CO)[C@H](O)[C@H]1O | inactive
N=C(N)SCCc1cccc(CCSC(=N)N)c1 | inactive
CC(=O)O[C@H]1C[C@@H]2CCC3C(CC[C@@]4(C)[C@H]3C[C@H]([N+]3(C)CCCCC3)[C@@H]4OC(C)=O)[C@@]2(C)C[C@@H]1[N+]1(C)CCCCC1 (stereo not given in full) | inactive
COc1cc2c(cc1OC)C(c1ccccc1)CN(C)CC2 (stereo not given) | inactive
CCCCCCCCCCCCCCC/C=C/[C@@H](O)[C@H](NC(=O)CCCCCCCCCCCCC)OC (tested in a mixture with another compound) | inactive

Structure (SMILES) | outcome
CN1C[C@H](C(=O)N[C@]2(C)O[C@@]3(O)C4CCCN4C(=O)[C@H](Cc4ccccc4)N3C2=O)C[C@@H]2c3cccc4[nH]cc(c34)C[C@H]21 (stereo not given in full) | inactive
O=C(Cc1ccc(Cl)c(Cl)c1)OCCN1CCCC1 | inactive
CC(N)=NCCCC(N)C(=O)O (stereo not given) | inactive
Nc1nc(Nc2ccccc2)nc2c1ncn2[C@@H]1O[C@H](CO)[C@H](O)[C@H]1O | inactive
NCC1OC(O[C@@H]2[C@H](O)[C@@H](OC3C(O)C(N)CC(N)C3OC3OC(CO)C(O)C(O)C3N)O[C@@H]2CO)C(N)C(O)C1O (stereo not given in full) | inactive
NCCNC(=O)c1ccc(Cl)cc1 | inactive
C[C@]12CCC(=O)C=C1CC[C@@H]1C2[C@@H](O)C[C@@]2(C)[C@H]1CC[C@]2(O)C(=O)CO (stereo not given in full) | inactive
CN(CCOc1ccc(C[C@H](Nc2ccccc2C(=O)c2ccccc2)C(=O)O)cc1)c1ccccn1 | inactive
CNCC[C@@H](Oc1ccc(C(F)(F)F)cc1)c1ccccc1 | inactive
CN1CCc2cc(Cl)c(O)cc2C(c2ccccc2)C1 (stereo not given) | inactive
CCCC(=O)NCCc1c2n(c3ccc(OC)cc13)Cc1ccccc1-2 | inactive
CSc1nc(N)c2ncn([C@@H]3O[C@H](COP(=O)(O)OP(=O)(O)OP(=O)(O)O)[C@H](O)[C@H]3O)c2n1 | inactive
Cc1ccccc1N1CCN(S(=O)(=O)C[C@]23CCC(CC2NC(=O)[C@@H](N)CCS(C)(=O)=O)C3(C)C)CC1 (stereo not given in full) | inactive
CCn1c(=O)c2[nH]c(-c3ccccc3)nc2n(CC)c1=O | inactive
CN1C2CCC1CC(NC(=O)c1nn(C)c3ccccc13)C2 (stereo not given) | inactive
Nc1nc2c(nc(Br)n2C2O[C@H]3COP(=O)(O)O[C@@H]3C2O)c(=O)[nH]1 (stereo not given in full) | inactive
OC[C@H]1O[C@@H](n2cnc3c(NCCc4ccccc4)ncnc32)[C@H](O)[C@H]1O | inactive
N.N.N.N.N.N.N.N.N.N.N.N.N.N.O.O.[Cl-].[Cl-].[Cl-].[Cl-].[Cl-].[Cl-].[Ru].[Ru].[Ru] | inactive
NC(=S)NCCCC(N)C(=O)O (stereo not given) | inactive
N=C1Sc2ccccc2C2=NCCCN12 | inactive
